TDP1 cell CPT: DT40-hTDP1 cell growth loss with CPT. chicken DT40 Tdp1-/-;hTDP1 cells + 20 nM CPT, ATP luminescence, 48 h. Potency, µM (series often up to 46.2 µM), for inactives: top-dose activity change, negative = growth inhibition, actives largely listed as inhibitors. 420,000 tested, 12% active. AID 686979; further: potency means the concentration at half of the fitted maximal effect; on the % scale 0 is the no-effect control and ±100 the full control effect; nearly all actives have a fitted effect of over 55% in size
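Cell growth measured by CellTiter-Glo luminescence after a minimum 48 h, 37 C compound exposure with 20 nM CPT in Tdp1-knockout DT40 cells stably expressing hTDP1, seeded 400/well; qHTS titration format.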
ClpP mod: qHTS Assay for Activators of ClpP; purified B. subtilis ClpP, FRET peptide cleavage, 20 min; Potency, µM (top dose mostly 57.5 µM), for inactives: at the top dose activity change, negative = active; 340,000 tested, 1.9% active; AID 651965, 2013; active means well fitted falling curve with a large enough effect; inconclusive means small, poorly fitted or top-dose-only effect; inactive means no such curve, though single readings can be large or run the other way; further: potency means the concentration at half of the fitted maximal effect; the source files actives as falling curves though it sought activators and does not explain the sign; nearly all actives have a fitted effect of over 65% in size
Target sequence (P80244 whole entry, looked up): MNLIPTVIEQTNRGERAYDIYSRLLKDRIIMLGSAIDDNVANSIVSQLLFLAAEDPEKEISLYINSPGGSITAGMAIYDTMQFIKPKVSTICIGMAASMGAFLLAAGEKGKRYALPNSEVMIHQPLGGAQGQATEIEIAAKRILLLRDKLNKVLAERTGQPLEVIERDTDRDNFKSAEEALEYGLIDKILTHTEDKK
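Buffer: 100 mM Tris/HCl pH8, 100 mM KCl, 0.05% low protease BSA, 2.5% glycerol, 0.01% Tween-20. ClpP 10 microg/mL final; 20 min RT; delta FRET normalized to ADEP and DMSO controls.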
D3 ag: D3 dopamine receptor (human) agonism. 410,000 tested, 0.58% active. D3R DiscoveRx beta-arrestin cells, luminescence, 90 min. max activation, %. P35462; in the data active means max activation above about 30%; further: 0% is about no effect
Target sequence (P35462 whole entry, looked up): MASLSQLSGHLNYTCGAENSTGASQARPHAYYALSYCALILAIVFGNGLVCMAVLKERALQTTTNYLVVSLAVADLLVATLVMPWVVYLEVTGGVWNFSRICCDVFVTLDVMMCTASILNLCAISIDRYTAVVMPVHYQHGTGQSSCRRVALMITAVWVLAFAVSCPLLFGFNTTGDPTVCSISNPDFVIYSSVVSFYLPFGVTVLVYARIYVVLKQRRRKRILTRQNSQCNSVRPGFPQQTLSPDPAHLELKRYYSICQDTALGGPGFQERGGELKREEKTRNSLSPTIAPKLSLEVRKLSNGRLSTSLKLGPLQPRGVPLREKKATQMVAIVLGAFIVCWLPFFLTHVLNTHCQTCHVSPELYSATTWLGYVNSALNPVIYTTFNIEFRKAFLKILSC
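Agonist-mode cell screen: cells plated at 1500/well and incubated overnight at 37 °C, then exposed to library compounds for 90 min at 37 °C. Detection reagent was added for 30–60 min at room temperature, and luminescence was read.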
DT40 TDP1 no CPT: qHTS for Inhibitors of human tyrosyl-DNA phosphodiesterase 1 (TDP1): qHTS in cells in absence of CPT; DT40 Tdp1-/- hTDP1 cells, no CPT, ATP luminescence, 48 h; Potency, µM (doses to about 46.2 µM), without a hit: at the top dose activity change, negative = growth inhibition, usual class: inhibitors; 420,000 tested, 15% active; AID 686978, 2013; further: potency means the concentration at half of the fitted maximal effect; on the % scale 0 is the no-effect control and ±100 the full control effect; nearly all actives have a fitted effect of over 55% in size
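Camptothecin absent (DMSO only). Human TDP1-complemented DT40 knockout cells, 400 cells/well, 37 °C for minimum 48 hr; ATP measured via CellTiter-Glo, 30 min dark incubation, luminescence.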
DRD3 antagonist: D3 dopamine receptor (human) antagonism; D3R cells, DiscoveRx beta-arrestin luminescence, antagonist mode; stronger effect = lower value; max response, negative = inhibition, %; 360,000 tested, 2.5% active; in the data active means max response below about -50%; inconclusive means no clear call, values can overlap the other calls; further: on the % scale 0 is the no-effect control and ±100 the full control effect
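Cells expressing the human receptor were seeded at 1500 cells/well, incubated overnight at 37 degrees C in 5% CO2, then exposed to library compounds with dopamine controls for 90 minutes at 37 degrees C before luminescent detection.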
IL-1B inflam inh: blocks inflammasome-driven IL-1 beta release; THP-1 LPS/ATP IL-1B secretion, AlphaLISA, 16 h; stronger effect = lower value; activity change, % at 57.5 µM; 360,000 tested, 4.7% active; in the data active means activity change below about -50%; inconclusive means mostly about -30% to -49%; further: on the % scale 0 is the no-effect control and ±100 the full control effect
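Secreted IL-1B measured by AlphaLISA bead assay after 16 h compound exposure of THP-1 cells; compounds (final up to 57.5 uM) added 1 h before LPS (250 ng/mL) and ATP (1.25 mM) stimulation; lower signal means less secretion.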
ClpP inh valid: inhibits B. subtilis ClpP protease, hit validation; Potency, µM (doses to about 57.5 µM), for the others: at the highest dose activity change, negative = inhibition, most hits filed as inhibitors; AID 743245; shares compounds with ClpP mod; 470 tested, 40% active; purified B. subtilis ClpP, FRET-FV substrate cleavage, 20 min; further: potency means the concentration at half of the fitted maximal effect; on the % scale 0 is the no-effect control and ±100 the full control effect; nearly all actives have a fitted effect of over 70% in size
Active calls of the source: *; ? = inconclusive; . = no result shown. Most compounds without a hit are left out; they make up all but 21% or so of the library. Unless noted, the call rests on the fitted dose curve; in most records, active means well fitted inhibition curve with a large enough effect; inconclusive means small, poorly fitted or top-dose-only effect; inactive means flat fitted curve, though single readings scatter.

SMILES | TDP1 cell CPT | ClpP mod | D3 ag | DT40 TDP1 no CPT | DRD3 antagonist | IL-1B inflam inh | ClpP inh valid
O=C(CCn1nnc2ccccc21)N1CCN(c2ccccc2)CC1 | -22% | 60% | -2 | -27% | 3 | 1 | -1%
COc1ccccc1N1CCN(C(=O)CSc2nc(C)c(C)c(=O)[nH]2)CC1 | -10% | 0% | -19 | 14% | -17 | 0 | .
Cc1cc(NC(=O)COc2ccc3c(C)c(C)c(=O)oc3c2)no1 | 0% | 4% | 5 | 8% | 19 | -7 | .
CCOC(=O)C1(Cc2ccccc2C(F)(F)F)CCN(C2CCN(C(C)=O)CC2)CC1 | 3% | . | -6 | -27% | -11 | 2 | .
COc1cc(NC(=O)C2CCN(S(=O)(=O)c3ccc4c(c3)oc(=O)n4C)CC2)cc(OC)c1 | ? | 0% | -9 | 21µM* | . | . | .
Cc1ccc(CNC(=O)c2nc(SCc3cccc(C)c3)ncc2Cl)cc1 | ? | -11% | -28 | ? | . | . | .
Cc1cc(=O)oc2cc(OCc3cc4c(cc3Cl)OCO4)ccc12 | ? | 109% | 3 | ? | 0 | 8 | ?
CCCCCc1cc(=O)oc2c(C(CCN3CCCC3)c3ccc(N(C)C)cc3)c(OC)cc(OC)c12 (centres undefined) | 15µM* | 90% | -36 | 8.2µM* | ? | -76* | 20%
Cc1cc(NCCCN2CCOCC2)n2ncc(-c3ccccc3)c2n1 | ? | -29% | -2 | ? | -7 | -5 | .
CC(C)C(C(=O)NC1CCCC1)N1CCC(O)(c2ccc(Cl)cc2)CC1 (centres undefined) | ? | -4% | -12 | ? | -8 | -3 | .
CCOc1ccccc1NC(=O)c1c(NCc2sccc2C)sc2c1CCCCC2 | 8.2µM* | 0% | -7 | 15µM* | . | . | .
Oc1cccc(/C=N/Nc2cc(N3CCCC3)nc(N3CCCC3)n2)c1 | ? | -16% | -1 | ? | 2 | -102* | .
O=C(N=C1SC2CS(=O)(=O)CC2N1Cc1ccccc1)C1CCCCC1 (centres undefined) | -14% | 0% | -3 | -4% | -6 | 31 | .
Cc1ccc2oc(=O)n(CCNC(=O)Nc3ccccc3Cl)c2c1 | 18µM* | -2% | -4 | ? | . | . | .
CCOc1ccc(C(=O)NC(=S)Nc2ccccc2OC)cc1[N+](=O)[O-] | -21% | -1% | -1 | -28% | -24 | -13 | .
CCn1nc(-c2ccccc2)c(-c2ccccc2)c(C(=O)Nc2ccccc2C(N)=O)c1=O | ? | 1% | 1 | ? | . | . | .
CCCSCCCNC(=O)CN1C(=O)COc2ccc(S(=O)(=O)N3CCC(C)CC3)cc21 | . | 2% | -6 | . | . | . | .
CC(=O)OC1CC2C(C)(C)C(O)CCC2(C)C2CC[C@]3(C)C(=CC(=O)OC3c3ccoc3)C12C (some centres undefined) | -21% | . | . | -27% | . | . | .
Cc1cc(-c2nnc(CCC(=O)N(C)Cc3cccc4ccccc34)o2)no1 | -23% | . | 2 | -22% | -18 | 43 | .
Cc1ccc(S(=O)(=O)N2C[C@@H](C)[C@]3(C2)[C@H](O)[C@H](OC(=O)NC2CC2)C[C@H]2C(=O)N(c4ccccc4)C(=O)[C@H]23)cc1 | ? | 2% | 1 | ? | 5 | ? | .
C/C(=N\NC(N)=O)c1ccc(Cl)s1 | 1% | . | 17 | 4% | 9 | 14 | .
NC(=O)c1cccc(CS(=O)(=O)c2ccc(Cl)cc2)c1 | 3% | 0% | -1 | -9% | 0 | -14 | .
O=C(Nc1ccc(N2CCOCC2)c(Cl)c1)c1ccc(-n2cnnc2)cc1Cl | ? | 1% | 2 | -23% | 21 | -8 | .
c1cncc(C2Nc3ccccc3-c3nc4ccccc4n32)c1 (centres undefined) | -14% | 3.2µM* | -4 | -21% | -11 | -24 | 27µM*
COc1ccc(C2CC(=O)Nc3cc(OC)c(OC)cc32)cc1 (centres undefined) | -21% | 0% | 2 | -28% | -16 | ? | .
SMILES | TDP1 cell CPT | ClpP mod | D3 ag | DT40 TDP1 no CPT | DRD3 antagonist | IL-1B inflam inh | ClpP inh valid
O=C(Nc1cccc(-c2cn3cccnc3n2)c1)c1ccc(Br)o1 | -20% | 3.5µM* | 0 | ? | 27 | -4 | 2.7µM*
COc1ncnc2c1ncn2CCCN[C@H](C)c1cccc2ccccc12 | 1% | 1% | 1 | 1% | -14 | -10 | .
COc1ccc(NC(=O)c2ccco2)cc1NC(=O)COc1cc(C)ccc1C(C)C | 8.2µM* | 49% | 6 | 7.3µM* | . | . | 2%
CN1CCN(S(=O)(=O)NC[C@H]2O[C@@H](n3cnc4c(N)ncnc43)[C@H](O)[C@@H]2O)CC1 | 5% | -5% | -6 | 19% | -11 | 12 | .
Cc1ccc(-n2c(-c3ccco3)nc3c(cnn3-c3ccccc3Cl)c2=O)cc1 | -4% | 60% | 21 | -21% | . | . | .
NC(=S)Nc1cc2ccccc2c2ccccc12 | ? | 34% | -3 | ? | -64* | 9 | 19%
Cc1ccc(Cc2c(-c3ccc(Br)cc3)nc3ccc(Br)cn23)cc1 | 18µM* | -2% | 4 | ? | 19 | 45 | .
COc1ccc(CC(=O)Nc2cc3oc4ccccc4c3cc2OC)cc1 | ? | -20% | 9 | ? | 17 | ? | .
Cc1ccc(-c2cc3nc(-c4ccccc4)cc(N4CCC5(CC4)OCCO5)n3n2)cc1 | 16µM* | 7.1µM* | 1 | 18µM* | -25 | 0 | 4%
Cc1ccc2[nH]c3c(c2c1)CCc1cn[nH]c1-3 | ? | 2.8µM* | 0 | 23µM* | 52 | -13 | 24µM*
COc1ccc(NCc2cc3cc4c(cc3n(CC(=O)Nc3ccc(C)c(C)c3)c2=O)OCO4)cc1 | . | 60% | -1 | . | . | . | ?

Compound activity as filed in PubChem BioAssay.
